Laboratory results published in PubChem BioAssay AID1159580 (chemical genetic matrix, 2015).
Out of some 5,500 compounds screened, about 2,000 (36%) were called active. Roughly 18% stayed inconclusive and do not appear here. Some of the results follow. Unmarked numbers belong to inactive results. Rule as the data show it: active = normalized growth mostly below about 0.91 (no sharp cut-off); inconclusive = no clear call, values can overlap the other calls; inactive = mostly above about 0.92.

Assay: chemical genetic growth profiling, strain panel (AID 1159580);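 also: tested at 20 µM; growth read once vehicle control cultures reached saturation at 30 °C; 1 = growth at the plate median or of vehicle wells; lower values mean less growth of the strain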
Details: growth OD

Work on `CCc1ccc2c(O)c3c(cc2c1C(=O)OC)C(=O)c1c(O)ccc(O)c1C3=O` yielded a normalized growth (S. cerevisiae deletion strains, locus YJR066W, strain TOR1, active compounds read low) of 0.895, a normalized growth (S. cerevisiae deletion strains, locus YJR075W, strain HOC1, active compounds read low) of 0.981 and a normalized growth (S. cerevisiae deletion strains, locus YKL068W, active compounds read low) of 0.99. It also gave a normalized growth (S. cerevisiae deletion strains, locus YKL085W, strain MDH1 (second series), active compounds read low) of 1.05, a normalized growth (S. cerevisiae deletion strains, locus YKL085W, strain MDH1, active compounds read low) of 1.05 and a normalized growth (S. cerevisiae deletion strains, locus YKL160W, strain elf1, active compounds read low) of 0.996. The normalized growth (S. cerevisiae deletion strains, locus YKR001C, strain vps1, active compounds read low) was 0.99, the normalized growth (S. cerevisiae deletion strains, locus YKR026C, strain gcn3, active compounds read low) was 0.979 and the normalized growth (S. cerevisiae deletion strains, locus YKR091W, strain srl3, active compounds read low) was 0.995. The normalized growth (S. cerevisiae deletion strains, locus YLL001W, strain dnm1, active compounds read low) was 0.973, the normalized growth (S. cerevisiae deletion strains, locus YLL026W, active compounds read low) was 0.983 and the normalized growth (S. cerevisiae deletion strains, locus YLL041C, strain sdh2, active compounds read low) was 0.999. The normalized growth (S. cerevisiae deletion strains, locus YLR027C, strain aat2, active compounds read low) was 0.994, the normalized growth (S. cerevisiae deletion strains, locus YLR039C, strain RIC1, active compounds read low) was 0.961 and the normalized growth (S. cerevisiae deletion strains, locus YLR058C, strain SHM2, active compounds read low) was 0.956. For the same molecule, the normalized growth (S. cerevisiae deletion strains, locus YLR102C, strain apc9, active compounds read low) was 0.999, the normalized growth (S. cerevisiae deletion strains, locus YLR113W, strain HOG1, active compounds read low) was 0.988 and the normalized growth (S. cerevisiae deletion strains, locus YLR221C, strain rsa3, active compounds read low) was 0.969. For the same molecule, the normalized growth (S. cerevisiae deletion strains, locus YLR258W, strain gsy2, active compounds read low) was 0.989, the normalized growth (S. cerevisiae deletion strains, locus YLR262C, strain YPT6 (second series), active compounds read low) was 0.956 and the normalized growth (S. cerevisiae deletion strains, locus YLR262C, strain YPT6, active compounds read low) was 0.95. It also gave a normalized growth (S. cerevisiae deletion strains, locus YLR268W, strain sec22, active compounds read low) of 0.98, a normalized growth (S. cerevisiae deletion strains, locus YLR320W, strain mms22, active compounds read low) of 0.98 and a normalized growth (S. cerevisiae deletion strains, locus YLR330W, strain CHS5, active compounds read low) of 1. For the same molecule, the normalized growth (S. cerevisiae deletion strains, locus YLR342W, strain FKS1 (second series), active compounds read low) was 0.977, the normalized growth (S. cerevisiae deletion strains, locus YLR342W, strain FKS1, active compounds read low) was 0.968 and the normalized growth (S. cerevisiae deletion strains, locus YLR357W, strain rsc2, active compounds read low) was 0.878. The normalized growth (S. cerevisiae deletion strains, locus YLR370C, strain arc18, active compounds read low) was 0.949, the normalized growth (S. cerevisiae deletion strains, locus YLR371W, strain rom2, active compounds read low) was 0.995 and the normalized growth (S. cerevisiae deletion strains, locus YLR384C, strain iki3, active compounds read low) was 1. For the same molecule, the normalized growth (S. cerevisiae deletion strains, locus YLR418C, strain cdc73, active compounds read low) was 0.932, the normalized growth (S. cerevisiae deletion strains, locus YML016C, strain PPZ1, active compounds read low) was 0.983 and the normalized growth (S. cerevisiae deletion strains, locus YML032C, strain rad52, active compounds read low) was 0.932. For the same molecule, the normalized growth (S. cerevisiae deletion strains, locus YML120C, strain ndi1, active compounds read low) was 0.999, the normalized growth (S. cerevisiae deletion strains, locus YML124C, strain tub3, active compounds read low) was 0.998 and the normalized growth (S. cerevisiae deletion strains, locus YMR058W, strain fet3, active compounds read low) was 0.762 (active). It also gave a normalized growth (S. cerevisiae deletion strains, locus YMR078C, strain ctf18, active compounds read low) of 0.997, a normalized growth (S. cerevisiae deletion strains, locus YMR125W, strain sto1, active compounds read low) of 1.01 and a normalized growth (S. cerevisiae deletion strains, locus YMR129W, active compounds read low) of 0.966. For the same molecule, the normalized growth (S. cerevisiae deletion strains, locus YMR205C, strain PFK2, active compounds read low) was 0.984, the normalized growth (S. cerevisiae deletion strains, locus YMR223W, strain ubp8, active compounds read low) was 0.933 and the normalized growth (S. cerevisiae deletion strains, locus YMR231W, strain pep5, active compounds read low) was 0.995. For the same molecule, the normalized growth (S. cerevisiae deletion strains, locus YMR307W, strain GAS1, active compounds read low) was 0.998, the normalized growth (S. cerevisiae deletion strains, locus YNL067W, strain RPL9B, active compounds read low) was 0.973 and the normalized growth (S. cerevisiae deletion strains, locus YNL071W, strain lat1, active compounds read low) was 1. It also gave a normalized growth (S. cerevisiae deletion strains, locus YNL153C, strain GIM3, active compounds read low) of 0.954, a normalized growth (S. cerevisiae deletion strains, locus YNL183C, strain NPR1, active compounds read low) of 0.908 and a normalized growth (S. cerevisiae deletion strains, locus YNL209W, strain ssb2, active compounds read low) of 0.981. The normalized growth (S. cerevisiae deletion strains, locus YNL233W, strain BNI4, active compounds read low) was 0.98, the normalized growth (S. cerevisiae deletion strains, locus YNL248C, strain rpa49, active compounds read low) was 0.961 and the normalized growth (S. cerevisiae deletion strains, locus YNL250W, strain rad50, active compounds read low) was 0.972. It also gave a normalized growth (S. cerevisiae deletion strains, locus YNL271C, strain bni1, active compounds read low) of 0.965, a normalized growth (S. cerevisiae deletion strains, locus YNL298W, strain CLA4, active compounds read low) of 0.985 and a normalized growth (S. cerevisiae deletion strains, locus YNL307C, strain MCK1, active compounds read low) of 1. The normalized growth (S. cerevisiae deletion strains, locus YNL322C, strain KRE1 (second series), active compounds read low) was 0.979, the normalized growth (S. cerevisiae deletion strains, locus YNR049C, strain mso1, active compounds read low) was 0.967 and the normalized growth (S. cerevisiae deletion strains, locus YNR052C, strain pop2, active compounds read low) was 0.984. It also gave a normalized growth (S. cerevisiae deletion strains, locus YOL006C, strain TOP1, active compounds read low) of 1.07, a normalized growth (S. cerevisiae deletion strains, locus YOL012C, strain htz1) of 0.673 and a normalized growth (S. cerevisiae deletion strains, locus YOL147C, strain pex11, active compounds read low) of 1.01. It also gave a normalized growth (S. cerevisiae deletion strains, locus YOR001W, strain rrp6, active compounds read low) of 0.973, a normalized growth (S. cerevisiae deletion strains, locus YOR061W, strain CKA2, active compounds read low) of 0.957 and a normalized growth (S. cerevisiae deletion strains, locus YOR069W, strain VPS5, active compounds read low) of 0.999. It also gave a normalized growth (S. cerevisiae deletion strains, locus YOR070C, strain gyp1, active compounds read low) of 0.988, a normalized growth (S. cerevisiae deletion strains, locus YOR080W, strain dia2, active compounds read low) of 0.991 and a normalized growth (S. cerevisiae deletion strains, locus YOR083W, strain WHI5, active compounds read low) of 0.98. It also gave a normalized growth (S. cerevisiae deletion strains, locus YOR106W, strain vam3, active compounds read low) of 0.964, a normalized growth (S. cerevisiae deletion strains, locus YOR136W, strain idh2, active compounds read low) of 1.01 and a normalized growth (S. cerevisiae deletion strains, locus YOR144C, strain elg1, active compounds read low) of 0.993. For the same molecule, the normalized growth (S. cerevisiae deletion strains, locus YOR184W, strain ser1, active compounds read low) was 0.965, the normalized growth (S. cerevisiae deletion strains, locus YOR231W, strain MKK1, active compounds read low) was 0.965 and the normalized growth (S. cerevisiae deletion strains, locus YOR265W, strain rbl2, active compounds read low) was 0.987. The normalized growth (S. cerevisiae deletion strains, locus YOR270C, strain vph1, active compounds read low) was 0.827, the normalized growth (S. cerevisiae deletion strains, locus YOR290C, strain snf2, active compounds read low) was 0.929 and the normalized growth (S. cerevisiae deletion strains, locus YOR316C, strain cot1, active compounds read low) was 0.992. It also gave a normalized growth (S. cerevisiae deletion strains, locus YPL051W, strain arl3, active compounds read low) of 0.953, a normalized growth (S. cerevisiae deletion strains, locus YPL078C, strain atp4, active compounds read low) of 0.977 and a normalized growth (S. cerevisiae deletion strains, locus YPL106C, strain sse1, active compounds read low) of 0.974. The normalized growth (S. cerevisiae deletion strains, locus YPL240C, strain hsp82, active compounds read low) was 0.983, the normalized growth (S. cerevisiae deletion strains, locus YPL241C, strain CIN2, active compounds read low) was 0.99 and the normalized growth (S. cerevisiae deletion strains, locus YPL256C, strain CLN2, active compounds read low) was 1.03. The normalized growth (S. cerevisiae deletion strains, locus YPR119W, strain clb2, active compounds read low) was 1, the normalized growth (S. cerevisiae deletion strains, locus YPR141C, strain kar3, active compounds read low) was 0.979 and the normalized growth (S. cerevisiae deletion strains, locus YPR163C, strain tif3, active compounds read low) was 1.01. For the same molecule, the normalized growth (S. cerevisiae deletion strains, locus YPR167C, strain met16, active compounds read low) was 0.965, the normalized growth (S. cerevisiae deletion strains, strain wtn01, active compounds read low) was 1 and the normalized growth (S. cerevisiae strains, strain wild type, active compounds read low) was 0.971.
